# Source: the supplement of paper PMC9334596
# Values joined by “and” are separate entries in the source; they are usually repeats but may differ in a detail not shown here. Equal values may be shown once. Over roughly 5,300 compounds, “PER2::LUC luminescence relative to vehicle control” has its median near 0.96; the highest 2% begin near 1.3. The sample as a whole holds a higher share of the highest values than the screen did.
# Test system: mPer2Luc MEF
# Test: PER2::LUC luminescence relative to vehicle control (fold of vehicle); higher = higher PER2::LUC reporter signal
# Conditions: 10 µM
# Outline: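 Compounds from commercial libraries were added at 10 μM to 384-well plates seeded 48 h earlier with ~3000 mPer2Luc mouse embryonic fibroblasts per well. The cells were kept in DMEM with 10% FBS at 37 °C and 5% CO2. Luminescence was read with ONE-Glo 24 h and 30 h after treatment, then an alamarBlue viability assay was run. Values are PER2::LUC luminescence relative to vehicle control, as fold change.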
Compound,PER2::LUC luminescence (time after treatment 24 h),PER2::LUC luminescence (time after treatment 30 h)
CCCC1(C)C(C#N)(C#N)C1(C#N)C#N,1.15,1.04
CC(=O)N[C@H]1[C@H]([C@H](O)[C@H](O)CO)OC(O)(C(=O)O)C[C@@H]1O (stereo partly drawn),1.03,0.921
O=C(NCc1cccc(O)c1)c1cc2cc(F)ccc2[nH]1,0.948,0.986
O=C1/C(=C/c2cc(Br)c(O)c(Br)c2)COC/C1=C\c1cc(Br)c(O)c(Br)c1,0.259,0.258
CC(C)Oc1ccc2c(=O)c(-c3ccccc3)coc2c1,1.9,1.92
CCOC(=O)c1ccc(N(C)c2csc(-c3ccccc3)n2)cc1,1.19,1.58
CCS(=O)(=O)N1CC(CC#N)(n2cc(-c3ncnc4[nH]ccc34)cn2)C1,1.09 and 0.875,1.24 and 1.03
COc1ccc(-c2c(O)c3c(OC)c4c(cc3oc2=O)OC(C)(C)C=C4)cc1,1.5,1.46
Cc1ccc(NC(=O)c2cccc(N(C)C)c2)cc1NC(=O)c1ccc(O)cc1,1.1,1.56
COC(=O)N[C@H](C(=O)NNC[C@H](O)[C@H](Cc1ccccc1)NC(=O)[C@@H](NC(=O)OC)C(C)(C)C)C(C)(C)C,0.974,0.963
CC(C)CCC[C@@H](C)[C@H]1CC[C@H]2[C@@H]3CC=C4C[C@@H](O)CC[C@]4(C)[C@H]3CC[C@]12C,0.926,0.923
CC(C)=CCC/C(C)=C/CC/C(C)=C/CC/C(C)=C/C(=O)O,1.07,0.976
C[C@@H](O)[C@H]1C(=O)N2C(C(=O)O)=C(SC3CN(C4=NCCS4)C3)[C@H](C)[C@H]12,1.03,1.01
O=C(O)CCC/C=C\C/C=C\C/C=C\C/C=C\CCCCCO,0.987,0.936
O=C(Nc1ccc(OC(F)(F)F)cc1)c1sccc1NCc1ccnc2ccccc12,1.76,1.99
CCN(CC)C(=O)C(c1ccccc1)N1CCN(c2ccc(NC(=O)c3ccccc3-c3cccnc3)cc2F)CC1 (stereo not drawn),0.968,1.09
COc1cc2ccc(=O)oc2cc1O,1.02,1.04
O=c1ccc2cccc(O)c2[nH]1,1.06,0.957
O=C[C@H](O)[C@H]1OC(=O)[C@@H](O)[C@H]1O,1.14,0.922
COc1ccc2cc1Oc1ccc(cc1)C[C@@H]1c3cc(c(OC)cc3CCN1C)Oc1c(OC)c(OC)cc3c1[C@H](C2)N(C)CC3,0.674,0.713
O=C(/C=C/c1ccc(O)cc1)CC(=O)/C=C/c1ccc(O)cc1,1.1,1.07
CCO/N=C1\c2ccccc2-c2nc(C#N)c(C#N)nc21,0.664,0.619
Clc1ccc(C(Cn2ccnc2)OCc2ccc(Sc3ccccc3)cc2)c(Cl)c1 (stereo not drawn),0.905,1.06
O=c1ccc2cc(O)c(O)cc2o1,0.867,0.732

Compound,PER2::LUC luminescence (time after treatment 24 h),PER2::LUC luminescence (time after treatment 30 h)
CCN(CC)CCOc1ccc(Cc2ccccc2)cc1,0.811,0.893
Cc1onc(-c2ccccc2)c1C(=O)N1CCN(c2ccc([N+](=O)[O-])cc2Cl)CC1,0.896,1.04
Cc1ncc([N+](=O)[O-])n1C,1.13,0.998
COc1cc(C(=O)O[C@H]2C[C@@H]3CC[C@]2(C)C3(C)C)ccc1O,1.15,1.19
O=c1ccn([C@@H]2O[C@H](CO)[C@@H](O)[C@H]2O)c(=O)[nH]1,0.979,1.03
NC(=O)c1cccc(N)c1,1.1,1.01
O=c1cc(-c2ccccc2)oc2ccc(O)cc12,1.47,1.89
CC(=O)Nc1ccc(C(=O)Nc2ccccc2N)cc1,0.744,0.677
CC(C)Cc1ccc([C@@H](C)C(=O)O)cc1,0.974,0.981
COc1ccc2ccc(=O)oc2c1,1,1.01
NCC(O)c1ccc(O)c(O)c1 (racemic),1.04,1.12
COc1cc(N2CCOCC2)ccc1Nc1ncc(F)c(Nc2ccccc2NS(C)(=O)=O)n1,0.771,0.673
C=CCn1c(=O)c2c(nc(-c3ccccc3)n2C)n(C)c1=O,0.98,0.951
O=C1c2ccccc2-n2c1nc1ccccc1c2=O,0.998,0.885
CC(C)=CC[C@@H](OC(=O)C=C(C)C)C1=CC(=O)c2c(O)ccc(O)c2C1=O,1.03,1.03
O=c1c(-c2ccc(O)cc2)coc2cc(O)ccc12,0.822,0.788
COc1cc([C@@H]2CC(=O)c3c(O)cc(O)cc3O2)ccc1O,0.985,0.942
Nc1ccc(/N=N/c2ccccc2)c(N)n1,1.76,1.7
O=c1cc(-c2ccccc2F)[nH]c2cc3c(cc12)OCO3,0.9,0.871
CC12CCC3c4ccc(O)cc4CCC3C1CCC2O (stereo not drawn),0.721,0.751
O=Cc1ccc2cccc(O)c2n1,1.1,0.962
COc1ccc([C@@H]2CC(=O)c3c(O)cc(OC4O[C@H](CO[C@H]5O[C@@H](C)[C@@H](O)[C@@H](O)[C@H]5O)[C@H](O)[C@H](O)[C@H]4O)cc3O2)cc1O (stereo partly drawn),1.02,1.03
COc1cc(OC)cc(C(=O)Nc2ccc(Cl)c(-c3nc4ccc(N(C)C)cc4[nH]3)c2)c1,0.977,1.35
Nc1ccc(C(=O)Oc2ccccc2)c(O)c1,0.958,1.54

Compound,PER2::LUC luminescence (time after treatment 24 h),PER2::LUC luminescence (time after treatment 30 h)
COc1cc(O)c(C(=O)/C=C/c2ccc(O)c(OC)c2)c(OC)c1,0.871,0.855
Cc1ccccc1-n1c([C@H](C)Nc2nc(N)nc3nc[nH]c23)nc2cccc(C)c2c1=O,0.801,0.66
N=C(NC(=O)c1nc(Cl)c(N)nc1N)Nc1ccccc1,1.32,1.39
CCC[C@@H]1C[C@@H](C(=O)N[C@@H]([C@H]2O[C@H](SC)[C@H](OP(=O)(O)O)[C@@H](O)[C@H]2O)[C@H](C)Cl)N(C)C1,1.07,1.01
O=C1Nc2cc(Br)ccc2/C1=C1/Nc2ccccc2/C1=N\O,0.773,1.09
CC[C@H](C)[C@@H]([C@@H](CC(=O)N1CCC[C@H]1[C@H](OC)[C@@H](C)C(=O)N[C@@H](Cc1ccccc1)c1nccs1)OC)N(C)C(=O)[C@@H](NC(=O)[C@@H](NC)C(C)C)C(C)C,0.338,0.385
COc1cc(C)c2c(=O)cc(-c3ccccc3)oc2c1,1.64,1.76
NC(=O)c1ncn(C2OC(COP(=O)(O)O)C(O)C2O)c1N (stereo not drawn),1.36,1.3
COc1ccc(C(OCCN2CCC[C@H](C(=O)O)C2)(c2ccc(OC)cc2)c2ccc(OC)cc2)cc1,0.855,1.04
C[C@@H]1O[C@@H](O[C@@H]2[C@@H](O)[C@H](O)[C@@H](CO)O[C@H]2c2c(O)cc(O)c3c(=O)cc(-c4ccc(O)cc4)oc23)[C@H](O)[C@H](O)[C@H]1O,1.04,0.979
CC(C(=O)Nc1cc(C#N)ccc1CCCC(=O)O)c1ccc(F)c2ccccc12 (stereo not drawn),1.06,1.03
COc1cccc(C(=O)NCCN2CCN(c3ccc(Cl)cc3)CC2)c1,0.833,0.96
COc1cccc(CNC(=O)Nc2nc(-c3ccncc3)cs2)c1,0.558,0.601
O=C(O)/C=C/c1ccc(O)c(O)c1,0.886,0.894
NC(=O)c1cccc(-c2cccc(OC(=O)NC3CCCCC3)c2)c1,1.27,1.36
NC(=O)c1ccccc1Nc1ccnc(Nc2cccc(O)c2)n1,0.392,0.446
COc1ccc(-c2coc3c(O)c(O)c(OC)cc3c2=O)cc1,1.31,1.23
O=C(O)c1cc(N(Cc2ccccc2O)Cc2cc(O)ccc2O)ccc1O,1.05,1.03
NC(=O)c1ccc2nc(-c3ccc(Oc4ccc(Cl)cc4)cc3)[nH]c2c1,1.29,1.16
Cc1noc(-c2ccc(-c3ccc(CC(=O)O)cc3)cc2)c1NC(=O)OC(C)c1ccccc1Cl (stereo not drawn),1.1,1.12
O=c1cc(-c2ccccc2)oc2cc(O)c(O)cc12,1.41,1.47
O=C(Nc1nc2ccccc2n1CCN1CCOCC1)c1cccc([N+](=O)[O-])c1,1.36,1.18
O=C(Nc1cccc(Cl)c1)c1ccccn1,1.65,1.48
COc1ccc(-c2coc3cc(O)cc(O)c3c2=O)cc1,1.83,1.97

Compound,PER2::LUC luminescence (time after treatment 24 h),PER2::LUC luminescence (time after treatment 30 h)
COc1ccc(-c2oc3ccccc3c(=O)c2OC)cc1,0.987,1.2
CCOC(=O)C1=C(COCCN)NC(C)=C(C(=O)OC)[C@@H]1c1ccccc1Cl,0.445,0.46
Cc1cc(Nc2ccc(NC(=O)c3ccc(Nc4ccnc5ccccc45)cc3)cc2)nc(N)n1,0.945,1
CC[C@H]1CN(c2nc(N)c(C(N)=O)nc2Cl)CCN1C1CCN(Cc2ccc(Cl)cc2)CC1,0.96,1.01
CCC[C@@H]1C[C@@H](C(=O)N[C@@H]([C@H]2O[C@H](SC)[C@H](O)[C@@H](O)[C@H]2O)[C@H](C)Cl)N(C)C1,1.08,1.93
CCOC(=O)[N-]c1c[n+](N2CCOCC2)no1,1.09,1.74
COc1ccccc1O,0.97,0.878
CCCCC/C=C\C[C@@H](O)/C=C/c1cccc(C[C@@H](O)CCCCO)n1,1.07,0.841
O=C(O)c1cccc(-c2noc(-c3ccccc3F)n2)c1,1.69,2.11
CO[C@@H]1[C@@H](O[C@@H]2O[C@H](C)[C@@H](O[C@H]3C[C@@](C)(O)[C@@H](OC(=O)CC(C)C)[C@H](C)O3)[C@H](N(C)C)[C@H]2O)[C@@H](CC=O)C[C@@H](C)[C@@H](O)/C=C/C=C/C[C@@H](C)OC(=O)C[C@H]1O,0.929,1.07
O=C(CCc1ccc(O)cc1)c1c(O)cc(O)cc1OC1OC(CO)C(O)C(O)C1O (stereo not drawn),1.02,0.948
O=c1c(-c2ccc(O)cc2)coc2cc(O[C@@H]3O[C@H](CO)[C@@H](O)[C@H](O)[C@H]3O)cc(O)c12,1.3,1.32
C/C(=C\C(=O)Nc1ccccc1C(=O)O)c1ccc2ccccc2c1,1.53,1.46
O=C(O)c1cc(=O)c2c(Cl)cc(Cl)cc2[nH]1,1.04,1
CC(C)C[C@H](N)C(=O)N[C@H](C(=O)N[C@H](C(=O)N[C@@H](Cc1ccc(O)cc1)C(=O)N1CCC[C@H]1C(=O)N[C@@H](Cc1c[nH]c2ccccc12)C(=O)N[C@H](C(=O)N[C@@H](CCC(N)=O)C(=O)N[C@@H](CCCN=C(N)N)C(=O)O)[C@@H](C)O)C(C)C)C(C)C,0.942,0.916
NCC(O)c1ccc(O)c(O)c1 (stereo not drawn),1.47,1.55
CC(C)[C@H](CO)Nc1nc(Sc2cccc(N)c2)c2ncn(C(C)C)c2n1,0.582,0.686
O=C(/C=C/c1ccc(O)c(O)c1)c1ccc(O)cc1O,1.04,1.13
O=C(CCCCCCCCCCCCC1CCCC1)Nc1ccc(S(=O)(=O)c2ccc(NC(=O)CCCCCCCCCCCCC3CCCC3)cc2)cc1,1.06,1.02
Cc1cc2sc(NC(=O)Cc3ccccc3)nc2cc1Cl,1.02,1.38
CC(C)=CCC[C@](C)(O)[C@H]1CC[C@]2(C)[C@@H]1CC[C@@H]1[C@@]3(C)CCC(=O)C(C)(C)[C@@H]3CC[C@]12C,1.05,0.987
C=CC(=O)c1ccc(CCCCCC)cc1,1.02,0.845
